For eleven compounds, Percent Effect results are on record in ChEMBL document CHEMBL3988442, “University of Dundee, Small-Polar-MMV Screening Library” (2021).

For some of these results: Measured potencies and affinities stand elsewhere.

Holding throughout (set-up): scale not given: direction of the effect not stated beside the values
The target in test [1] is Protein translocase subunit SecA (Escherichia coli (strain K12)) (UniProt P10408). Nature of the test: Assay to Identify E. coli SecA ATPase Inhibitors. It counts as functional. The following applies: 30 µM.
Sequence of Protein translocase subunit SecA (Escherichia coli (strain K12)) (P10408 whole entry): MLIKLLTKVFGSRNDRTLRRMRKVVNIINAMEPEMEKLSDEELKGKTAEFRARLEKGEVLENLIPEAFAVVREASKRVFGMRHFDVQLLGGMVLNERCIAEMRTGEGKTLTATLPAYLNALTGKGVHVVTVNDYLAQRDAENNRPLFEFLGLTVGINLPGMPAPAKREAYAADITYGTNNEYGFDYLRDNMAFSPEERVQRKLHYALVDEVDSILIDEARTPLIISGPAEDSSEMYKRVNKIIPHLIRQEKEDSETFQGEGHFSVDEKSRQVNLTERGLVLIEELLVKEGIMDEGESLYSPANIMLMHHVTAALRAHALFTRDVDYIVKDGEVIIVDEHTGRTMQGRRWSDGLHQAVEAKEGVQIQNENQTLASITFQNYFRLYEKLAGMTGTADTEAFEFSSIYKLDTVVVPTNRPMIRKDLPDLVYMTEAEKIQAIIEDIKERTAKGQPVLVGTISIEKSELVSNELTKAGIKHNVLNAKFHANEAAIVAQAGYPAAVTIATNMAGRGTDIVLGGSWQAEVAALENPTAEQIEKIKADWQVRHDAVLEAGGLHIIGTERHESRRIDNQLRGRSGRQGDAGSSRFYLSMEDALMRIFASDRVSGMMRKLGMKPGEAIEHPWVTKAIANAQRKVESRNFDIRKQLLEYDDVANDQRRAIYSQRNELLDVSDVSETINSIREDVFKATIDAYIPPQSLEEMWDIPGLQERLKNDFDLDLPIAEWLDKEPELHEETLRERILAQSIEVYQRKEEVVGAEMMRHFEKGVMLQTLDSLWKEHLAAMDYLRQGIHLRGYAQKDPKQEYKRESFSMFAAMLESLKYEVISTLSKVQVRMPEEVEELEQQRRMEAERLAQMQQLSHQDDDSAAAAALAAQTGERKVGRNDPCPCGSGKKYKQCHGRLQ
Test [2] addresses T1, Ubiquitin-activating enzyme e1, putative (Leishmania donovani (strain BPK282A1)) (UniProt E9BSI1).
T1 sequence (whole entry): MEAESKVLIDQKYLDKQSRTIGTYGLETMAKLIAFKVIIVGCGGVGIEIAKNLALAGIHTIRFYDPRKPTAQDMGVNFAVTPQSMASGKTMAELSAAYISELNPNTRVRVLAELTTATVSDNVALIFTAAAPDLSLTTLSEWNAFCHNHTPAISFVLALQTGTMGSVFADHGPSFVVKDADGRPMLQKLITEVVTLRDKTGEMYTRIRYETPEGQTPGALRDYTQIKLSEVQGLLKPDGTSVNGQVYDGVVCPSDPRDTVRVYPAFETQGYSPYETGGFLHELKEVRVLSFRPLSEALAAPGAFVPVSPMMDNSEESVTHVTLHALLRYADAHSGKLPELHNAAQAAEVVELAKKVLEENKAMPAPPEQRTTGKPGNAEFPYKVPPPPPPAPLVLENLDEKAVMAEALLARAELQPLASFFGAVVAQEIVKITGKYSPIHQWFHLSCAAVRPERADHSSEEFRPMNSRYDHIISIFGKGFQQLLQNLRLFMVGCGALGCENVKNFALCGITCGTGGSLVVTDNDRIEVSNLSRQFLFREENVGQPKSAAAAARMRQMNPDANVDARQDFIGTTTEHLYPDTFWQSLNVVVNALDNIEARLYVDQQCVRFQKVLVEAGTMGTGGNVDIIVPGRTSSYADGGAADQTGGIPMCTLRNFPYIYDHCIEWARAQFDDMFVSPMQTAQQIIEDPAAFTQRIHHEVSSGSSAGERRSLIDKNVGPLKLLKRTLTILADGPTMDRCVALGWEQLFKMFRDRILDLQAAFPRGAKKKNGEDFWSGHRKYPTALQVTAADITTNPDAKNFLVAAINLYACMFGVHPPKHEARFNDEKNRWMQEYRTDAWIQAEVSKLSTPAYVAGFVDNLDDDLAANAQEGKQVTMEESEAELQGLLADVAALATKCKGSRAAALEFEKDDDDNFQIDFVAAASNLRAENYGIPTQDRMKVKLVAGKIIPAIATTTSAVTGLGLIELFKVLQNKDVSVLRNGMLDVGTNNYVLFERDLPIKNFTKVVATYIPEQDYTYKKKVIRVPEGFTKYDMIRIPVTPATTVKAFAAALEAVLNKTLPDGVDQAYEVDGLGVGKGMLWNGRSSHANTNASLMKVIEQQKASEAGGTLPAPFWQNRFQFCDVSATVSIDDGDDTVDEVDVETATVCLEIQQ
Nature of the test: Leishmania donovani Ubiquitin Activating Enzyme (LdE1). The following applies: 30 µM. Format: functional.

The target of test [3] is AMP-activated protein kinase, AMPK (Homo sapiens) (UniProt P54646+O43741+P54619+Q9UGJ0+Q9Y478+Q13131+Q9UGI9). Nature of the test: AMP-dependent Kinase enzyme assay. An in vitro enzyme assay that detects ADP turnover that is directly proportional to AMPK activity. This uses naive AMPK that is activated during the assay with MK-8722. Format: functional. The following applies: 30 µM.

The target of test [4] is Sialic acid-binding Ig-like lectin 9 (Homo sapiens) (UniProt Q9Y336). Briefly: Hs-Siglec9 ALPHAscreen SOP 20170721. The following applies: 10 µM.
Sequence of Sialic acid-binding Ig-like lectin 9 (Homo sapiens) (Q9Y336 whole entry): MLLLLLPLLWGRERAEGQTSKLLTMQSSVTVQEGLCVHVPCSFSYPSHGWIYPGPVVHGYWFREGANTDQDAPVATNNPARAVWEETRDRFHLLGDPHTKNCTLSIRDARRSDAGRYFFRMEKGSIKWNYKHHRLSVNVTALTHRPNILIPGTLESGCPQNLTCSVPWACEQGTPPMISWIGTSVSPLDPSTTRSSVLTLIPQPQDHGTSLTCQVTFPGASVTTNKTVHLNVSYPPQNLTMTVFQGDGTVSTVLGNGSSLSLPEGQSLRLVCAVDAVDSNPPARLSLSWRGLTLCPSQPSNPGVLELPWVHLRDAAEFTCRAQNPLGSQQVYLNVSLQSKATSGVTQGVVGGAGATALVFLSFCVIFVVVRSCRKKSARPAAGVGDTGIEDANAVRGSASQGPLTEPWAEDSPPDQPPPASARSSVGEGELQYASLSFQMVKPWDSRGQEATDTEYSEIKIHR
Another test deals with Trypanosoma cruzi. Nature of the test: Trypanosoma cruzi phosphomannomutase and mannose-1-phosphate guanylyltransferase assay. The following applies: 10 µM. Format: functional.
Test [5] addresses T2, Arginase-2, mitochondrial (Homo sapiens) (UniProt P78540).
T2 sequence (whole entry): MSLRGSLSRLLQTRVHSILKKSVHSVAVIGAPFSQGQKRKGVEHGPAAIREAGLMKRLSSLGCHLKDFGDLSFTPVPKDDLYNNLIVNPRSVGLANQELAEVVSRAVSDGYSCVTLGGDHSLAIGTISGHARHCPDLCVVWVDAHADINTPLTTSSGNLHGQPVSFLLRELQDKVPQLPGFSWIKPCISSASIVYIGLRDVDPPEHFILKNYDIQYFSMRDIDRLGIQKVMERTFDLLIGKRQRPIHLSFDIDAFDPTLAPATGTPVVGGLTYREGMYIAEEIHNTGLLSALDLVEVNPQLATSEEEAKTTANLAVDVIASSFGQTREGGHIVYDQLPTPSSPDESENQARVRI
Nature of the test: in vitro enzyme assay to detect the production of urea directly proportional to the activity of Arginase II. Also: in the data most compounds retested in dose-response had high values. Format: functional. The following applies: 33.3 µM.

Test [6] concerns the target T3, Proteasome subunit beta (Trypanosoma cruzi) (UniProt O96673).
T3 sequence (whole entry): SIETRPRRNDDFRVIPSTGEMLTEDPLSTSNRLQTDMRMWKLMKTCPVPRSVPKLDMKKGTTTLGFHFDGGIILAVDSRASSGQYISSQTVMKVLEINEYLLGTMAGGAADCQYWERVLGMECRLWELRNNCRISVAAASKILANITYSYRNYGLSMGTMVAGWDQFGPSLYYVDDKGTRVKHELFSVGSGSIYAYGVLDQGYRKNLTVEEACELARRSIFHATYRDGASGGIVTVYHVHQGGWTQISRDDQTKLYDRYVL
Briefly: Trypanosoma cruzi proteasome chymotrypsin-like activity (TcProtChymo) assay. Also: in the data most compounds retested in dose-response had high values. It counts as functional. The following applies: 9.37 µM.

The species named for a further test is Homo sapiens. Nature of the test: To identify inhibition of the IFN signalling (Jak-Stat) pathway via expression of an eGFP reporter gene under the control of an IFN-stimulated response element (ISRE) containing MxA promoter. The following applies: 30 µM. Format: functional.
For test [7], the target named is T4, Tyrosyl-tRNA synthetase, putative (Trypanosoma cruzi (strain CL Brener)) (UniProt Q4DSP6).
T4 sequence (whole entry): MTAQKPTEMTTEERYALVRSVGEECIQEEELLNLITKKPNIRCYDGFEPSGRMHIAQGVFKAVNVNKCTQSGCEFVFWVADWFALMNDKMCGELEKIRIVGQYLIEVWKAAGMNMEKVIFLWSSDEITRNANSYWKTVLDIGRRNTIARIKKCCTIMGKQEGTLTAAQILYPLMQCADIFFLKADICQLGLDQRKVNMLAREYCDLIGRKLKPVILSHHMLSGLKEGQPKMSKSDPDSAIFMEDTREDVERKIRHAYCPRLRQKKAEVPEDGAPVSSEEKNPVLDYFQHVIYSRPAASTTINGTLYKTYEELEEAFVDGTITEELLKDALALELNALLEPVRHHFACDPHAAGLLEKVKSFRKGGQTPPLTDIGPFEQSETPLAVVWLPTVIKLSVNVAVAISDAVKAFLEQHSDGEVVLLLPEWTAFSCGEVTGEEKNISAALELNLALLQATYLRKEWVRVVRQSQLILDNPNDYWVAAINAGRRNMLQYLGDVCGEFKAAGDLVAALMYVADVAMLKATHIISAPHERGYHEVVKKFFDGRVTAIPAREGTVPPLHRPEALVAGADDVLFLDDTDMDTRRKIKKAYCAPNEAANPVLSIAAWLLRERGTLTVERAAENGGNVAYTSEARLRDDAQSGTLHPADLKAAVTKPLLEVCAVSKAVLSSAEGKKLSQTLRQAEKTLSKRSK
Briefly: Trypanosoma cruzi tyrosyl tRNA synthetase (TcYRS) _High Tyrosine SOP. Also: in the data most compounds retested in dose-response had high values. Format: functional. The following applies: 30 µM.

Test [8] concerns the target T4, Tyrosyl-tRNA synthetase, putative (Trypanosoma cruzi (strain CL Brener)). Nature of the test: Trypanosoma cruzi tyrosyl tRNA synthetase (TcYRS) SOP. It counts as functional. The following applies: 30 µM.
Test [9] addresses Chromo domain-containing protein 1 (Saccharomyces cerevisiae (strain ATCC 204508 / S288c) (Baker's yeast)) (UniProt P32657). Briefly: ScCHD-1 Enzyme Inhibition Assay. Also: in the data most compounds retested in dose-response had high values. It counts as functional. The following applies: 30 µM.

Sequence of Chromo domain-containing protein 1 (Saccharomyces cerevisiae (strain ATCC 204508 / S288c) (Baker's yeast)) (P32657 whole entry, the tested form may be a part): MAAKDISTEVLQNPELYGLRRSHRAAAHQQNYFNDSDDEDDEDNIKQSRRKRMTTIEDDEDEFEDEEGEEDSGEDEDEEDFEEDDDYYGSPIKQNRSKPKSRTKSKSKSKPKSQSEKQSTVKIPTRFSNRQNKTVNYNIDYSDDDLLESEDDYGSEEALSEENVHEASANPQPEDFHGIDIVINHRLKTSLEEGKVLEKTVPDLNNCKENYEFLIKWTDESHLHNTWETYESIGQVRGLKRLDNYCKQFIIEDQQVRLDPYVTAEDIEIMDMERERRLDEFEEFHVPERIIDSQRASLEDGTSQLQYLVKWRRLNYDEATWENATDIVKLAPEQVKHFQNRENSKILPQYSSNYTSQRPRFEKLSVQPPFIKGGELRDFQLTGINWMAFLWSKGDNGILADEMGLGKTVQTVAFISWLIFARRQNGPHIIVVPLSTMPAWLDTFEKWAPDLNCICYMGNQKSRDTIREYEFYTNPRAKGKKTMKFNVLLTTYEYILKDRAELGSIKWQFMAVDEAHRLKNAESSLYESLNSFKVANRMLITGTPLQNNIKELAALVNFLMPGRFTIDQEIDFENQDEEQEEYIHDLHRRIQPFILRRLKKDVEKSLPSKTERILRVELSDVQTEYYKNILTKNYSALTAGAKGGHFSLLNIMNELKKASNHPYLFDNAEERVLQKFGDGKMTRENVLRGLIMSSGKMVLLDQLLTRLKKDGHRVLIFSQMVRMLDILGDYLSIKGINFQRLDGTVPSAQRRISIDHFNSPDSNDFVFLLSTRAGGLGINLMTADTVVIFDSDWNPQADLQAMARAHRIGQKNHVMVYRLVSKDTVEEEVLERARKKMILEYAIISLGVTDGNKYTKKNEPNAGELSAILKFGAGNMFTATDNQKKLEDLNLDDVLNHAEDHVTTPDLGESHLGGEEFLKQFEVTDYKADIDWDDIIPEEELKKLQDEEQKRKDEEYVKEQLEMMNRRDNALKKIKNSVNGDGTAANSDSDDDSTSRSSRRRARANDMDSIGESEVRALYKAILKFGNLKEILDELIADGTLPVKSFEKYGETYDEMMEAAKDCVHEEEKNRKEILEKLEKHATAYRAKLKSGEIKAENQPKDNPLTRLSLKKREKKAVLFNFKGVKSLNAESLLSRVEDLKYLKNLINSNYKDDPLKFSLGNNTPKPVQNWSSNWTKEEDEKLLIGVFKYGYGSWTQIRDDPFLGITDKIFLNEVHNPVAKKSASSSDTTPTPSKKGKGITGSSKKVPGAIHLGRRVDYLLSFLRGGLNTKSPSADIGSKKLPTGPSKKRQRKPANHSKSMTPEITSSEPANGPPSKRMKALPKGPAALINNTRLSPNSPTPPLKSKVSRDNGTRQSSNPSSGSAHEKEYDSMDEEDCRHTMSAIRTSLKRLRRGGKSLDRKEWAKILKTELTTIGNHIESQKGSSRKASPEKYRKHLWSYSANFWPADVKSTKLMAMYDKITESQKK

`CC1N(CC2CC2)C(=O)COC12CCN(Cc1nccs1)CC2` (stereo unspecified): the Percent Effect in test [1] is -2.73%; in [2], 11%; in test [3], -7.81%; in test [4], 11.6%; in the test on Trypanosoma cruzi, 5.56%; in test [5] it was -2%. The Percent Effect was 11.2% in test [6]; -5.88% in the test filed under Homo sapiens; 4.17% in [7]; 6.17% in test [8]; -5.43% in test [9].

`CSCC(=O)N1C[C@H]2CC[C@@H]1CN(Cc1ccccc1)C2`: the Percent Effect in test [1] is -2.57%; in test [2], 8.22%; in test [3], 14.1%; in test [4], -0.0854%; in the test with Trypanosoma cruzi it was 0%; in test [5], 0.455%. For the same compound, the Percent Effect was 10.8% in test [6]; 15.3% in the test listed under Homo sapiens; 11.8% in test [7]; 12.5% in [8]; -6.22% in test [9].

On to `COCCCN(C)C1CCCN(Cc2noc(C)n2)C1` (stereo unspecified), for which the Percent Effect is -1.35% in [1]; 2.7% in test [2]; -5.43% in [3]; 12.9% in test [4]; 4.18% in the test with Trypanosoma cruzi; -0.554% in test [5]. Also, the Percent Effect in [6] was -3.05%; in the test filed under Homo sapiens, 11.9%; in test [7], 3.96%; in test [8], 15.8%; in test [9], -1.13%.

`CN(C)C(C(=O)N1CCCC1)c1ccccc1F` (stereo unspecified): the Percent Effect was -2.84% in test [1]; 1.39% in test [2]; 3.5% in test [3]; -3.25% in test [4]; -5.54% in the test on Trypanosoma cruzi; 5.3% in test [5]. The Percent Effect in test [6] was 4.74%; in the test filed under Homo sapiens it was -1.68%; in [7] it was 3.16%; in test [8], 2.56%; in test [9], -0.0422%.

Consider `Cc1csc(N2CCN(Cc3cnc(C)s3)CC2C)n1` (stereo unspecified), for which the Percent Effect in [1] was -4.06%; in test [2], 5.48%; in test [3], 3.55%; in test [4] it was -0.927%; in the test with Trypanosoma cruzi, 2.94%; in test [5] it was 1.36%. Further, the Percent Effect in test [6] was 11.2%; in the test listed under Homo sapiens, 52.1%; in test [7], 5.38%; in test [8] it was 17.5%; in test [9] it was -2.04%.

Turning to `CCOc1ccc(C(C)NC(=O)N2CCC(C(N)=O)CC2)cc1OC` (stereo unspecified), the Percent Effect in test [1] is -4.66%; in test [2] it was 10.8%; in [3] it was 4.64%; in test [4], 6.99%; in the test on Trypanosoma cruzi it was 6.76%; in test [5], 1.43%. For the same compound, the Percent Effect is 14.7% in test [6]; 4.99% in the test listed under Homo sapiens; 5.82% in test [7]; 12.2% in test [8]; -0.606% in [9].

As to `COCC(=O)N1CCC(c2cccc(Cc3ccc(F)cc3)n2)CC1`, the Percent Effect was 0.623% in test [1]; 9.46% in test [2]; 7.38% in [3]; -1.91% in test [4]; -6.13% in the test with Trypanosoma cruzi; 3.94% in [5]. Further, the Percent Effect in [6] was 5.15%; in the test filed under Homo sapiens, 22.7%; in test [7], 2.15%; in test [8], 11.7%; in [9], -12.4%.

For `CN(C)S(=O)(=O)N1C[C@@H]2CC[C@H](C1)N(Cc1ccc3nsnc3c1)C2`, the Percent Effect in test [1] is -6.44%; in test [2], 9.72%; in test [3], -22.2%; in [4], 43.5%; with Trypanosoma cruzi, 3.21%; in test [5], 21.2%. The Percent Effect in test [6] is 4.04%; in the test listed under Homo sapiens, 4.28%; in [7], 2.1%; in test [8], 12.8%; in [9], -5.13%.

Consider `CC(C)c1nc(C2CCCN2Cc2ccccc2C#N)no1` (stereo unspecified), for which the Percent Effect in test [1] is -1.53%; in [2] it was -13%; in [3] it was -3.89%; in test [4], 11.4%; in the test on Trypanosoma cruzi it was 5.24%; in test [5], 1.07%. Moreover, the Percent Effect is -4.22% in test [6]; 5.77% in the test filed under Homo sapiens; 5.83% in test [7]; 12.2% in test [8]; 73.9% in test [9].

Turning to `CN(C(=O)NCc1ccncc1)C1CCN(c2ccccc2)C1=O` (stereo unspecified), the Percent Effect is -4.85% in [1]; 13.2% in [2]; -3.87% in test [3]; 3.74% in test [4]; 6.58% in the test on Trypanosoma cruzi; -3.06% in [5]. In addition, the Percent Effect was 10% in [6]; 5.78% in the test listed under Homo sapiens; 6.37% in [7]; 12.2% in test [8]; -10.8% in test [9].

Regarding `NC(=O)c1cccc(CC2CCN(C(=O)CO)C2)c1` (stereo unspecified), the Percent Effect in [1] is -1.68%; in [2], 19.2%; in test [3], 10.3%; in test [4], 10.6%; in the test on Trypanosoma cruzi it was 3.33%; in test [5] it was -0.909%. Besides, the Percent Effect is 15.4% in test [6]; 2.47% in the test filed under Homo sapiens; 4.3% in test [7]; 17.5% in test [8]; -3.86% in test [9].
